# High-throughput results from PubChem.
# DENV2 CPE rescue: inhibitors of DENV2 cytopathic effect, primary screen, cell-based, plate reader, single concentration; 350,000 tested, 1.7% active; DENV2-infected cells, cytopathic effect rescue; CPE inhibition, % at 9.99 µM; in the data active = CPE inhibition above about 20%, passing the limit was not always enough; inconclusive = no clear call, values can overlap the other calls; tested in BHK-21 cells;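 also: 0% = median of neutral control wells and 100% = median of positive control wells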
# PGC1a acetyl inh: inhibitors of PGC1a acetylation signal, primary screen, cell-based, U2OS, AlphaScreen, inhibitor mode | AlphaScreen anti-acetyl-lysine; with virally co-expressed GCN5 acetyltransferase | inhibition, % at 15.6 µM | 350,000 tested, 0.17% active;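 active = every replicate shows inhibition of at least 40%; inconclusive = mean inhibition at least 40% but some replicate below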;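 also: 0% = neutral control wells and 100% = positive control wells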
# PvdQ acylase: P. aeruginosa PvdQ acylase inhibitors, primary screen, biochemical, fluorescence, plate reader and imaging, single point | PvdQ acylase [Pseudomonas aeruginosa LESB58] | purified PvdQ acylase | inhibition, % at 10 µM | 340,000 tested, 0.063% active | AID 488965, 2010; in the data active = inhibition above about 30%, passing the limit was not always enough; inconclusive = no clear call, values can overlap the other calls;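 also: 0% = vehicle neutral wells and 100% = reference inhibitor wells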
# miR122 inh: miR-122 Renilla sensor signal increase in Huh7, primary screen, miR-122 inhibitor project, cell-based, single point, plate reader | Huh7 miR-122 Renilla luciferase sensor, 48 h; neutral wells = 0, positive control = 100 | activation (reporter increase), % at 12.5 µM | 340,000 tested, 0.3% active | AID 602342, 2012;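 active = mean replicate activation score at least 90 and every replicate individually at or above 90; inconclusive = only one of the two criteria met; inactive = neither criterion met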;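 also: higher luciferase means less miR-122 activity so hits act as miR-122 inhibitors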
# C2C12 statin: suppressors of statin myotoxicity in C2C12 myotubes, primary screen, cell-based, single point, plate reader; 330,000 tested, 0.78% active; C2C12 myotubes + simvastatin, ATP luminescence, 48 h; scaled: DMSO 0, geranylgeraniol control 100; rescue of ATP level, % at 7.49 µM;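 active = mean ATP rescue above about 67%, or every replicate alone reaching that limit, limit read from the data, passing the limit was not always enough; inconclusive = no clear call, values can overlap the other calls; inactive = mean under the limit and some replicate under it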;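 also: myotubes were challenged with 10 µM simvastatin during compound exposure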
# The depositor's hits bear a star; ? = inconclusive; · = no result given; ! = not active in a repeat; [ ] = another dose, or the depositor's remark. The list is not random: actives were taken first. Their share in the collection is about 2.2%.
SMILES,DENV2 CPE rescue,PGC1a acetyl inh,PvdQ acylase,miR122 inh,C2C12 statin
Cn1cnc(S(=O)(=O)N[C@@H]2CC[C@H](CC(=O)NCC3CCCCC3)O[C@@H]2CO)c1,84*,2,·,·,-10
Cc1noc(C)c1S(=O)(=O)Nc1ccc2c(c1)C(=O)N([C@@H](C)CO)C[C@@H](C)[C@H](CN(C)C(=O)CCCN(C)C)OCCCC[C@H](C)O2,·,10,·,0[16.7 µM],·
C/C(=C\C(=O)C(F)(F)F)Nc1ccc(C)cc1,-1,·,5,·,·
CCC(=O)N1[C@@H]2CN(C(=O)Nc3cccc(Cl)c3)c3ccccc3[C@@H]2[C@@H]1CO,6,-3,·,8[16.7 µM],-1
CN(C)CCCNC(=O)C[C@H]1CC[C@H](NC(=O)c2ccccc2F)[C@@H](CO)O1,-3,12,·,·,-16
COC(=O)c1ccc(CN2CCCC(CNC(=O)Cc3ccc(OC)cc3)C2)cc1 (stereo not given),0,5,-14,-6,34
N#Cc1cc([N+](=O)[O-])ccc1N1CCCC1,5,·,89*,·,·
CC(C)CN(C(=O)COC(=O)c1cc2c(s1)CCC2)C1CCS(=O)(=O)C1 (stereo not given),·,4,-21,-1,9
CC(=O)N1CCN(c2nnnn2-c2ccccc2)CC1,·,-1,-17,-1,126*
C=CCn1cc(-c2ccccc2)cc(C#N)c1=O,·,7,-11,-4,141*
O=C(C[C@H]1CC[C@H]2[C@@H](COC[C@@H](O)CN2S(=O)(=O)c2ccccc2Cl)O1)NCc1ccccc1Cl,73*,4,·,-1[16.7 µM],4
CCCNC(=O)N(C)C[C@H]1Oc2ncc(C#CC3(O)CCCC3)cc2C(=O)N([C@@H](C)CO)C[C@@H]1C,1,1,·,-14[16.7 µM],18
O=C(CC1CC1)Nc1ccc2c(c1)[C@@H]1C[C@H](CC(=O)NC3CCCC3)O[C@@H](CO)[C@@H]1O2,29*!,7,·,0,-7
C[C@@H]1CN([C@@H](C)CO)C(=O)c2cc(C3=CCCCC3)cnc2O[C@@H]1CN(C)Cc1cccnc1,20*,0,·,27[16.7 µM],42
O=C(C[C@H]1C=C[C@H](NS(=O)(=O)c2ccccc2)[C@H](CO)O1)N1CCC(Cc2ccccc2)CC1,96*,-8,·,·,·
COc1ccc(CN2C[C@@H](O)COC[C@H]3O[C@H](CC(=O)NCc4ccncn4)CC[C@@H]32)cc1,1,4,·,-5[16.7 µM],2
Cc1ccc(F)cc1S(=O)(=O)N[C@@H]1CCN(Cc2cccc3[nH]ccc23)C1,-2,·,·,·,·
CN(C)C(=O)c1cccc(-c2ccc3c(c2)[C@@H]2[C@@H](CCN2C(=O)c2cccc(F)c2)[C@H](CO)N3C)c1,39*,-5,·,3[16.7 µM],21
COc1cccc(NS(=O)(=O)c2ccc3c(c2)N(C(C)=O)CCO3)c1,8,3,5,195*,12
COc1ccc(NC(=O)Cn2cnc3c(cnn3-c3ccc(C)c(C)c3)c2=O)c(OC)c1,·,·,-11,·,-12
CCc1nnc(NC(=O)Cn2c(=O)oc3ccccc32)s1,·,7,-4,4,140*
C[C@@H]1CN([C@H](C)CO)S(=O)(=O)c2ccc(-c3ccccc3F)cc2O[C@H]1CN(C)Cc1cccnc1,6,-6,·,41[16.7 µM],-55
COc1ccc(C#Cc2cnc3c(c2)C(=O)N([C@H](C)CO)C[C@H](C)[C@@H](CN(C)C(=O)Nc2cccc(OC)c2)O3)cc1,8,8,·,-5,112*!
CNC[C@@H]1OCc2ccccc2-c2c(n(C)c3ccccc23)C(=O)N([C@H](C)CO)C[C@@H]1C,33*!,7,·,-5,-12
O=C1CCCC2=C1C(c1cccs1)Nc1ccc3ncccc3c12 (stereo not given),·,7,-4,-3,139*
SMILES,DENV2 CPE rescue,PGC1a acetyl inh,PvdQ acylase,miR122 inh,C2C12 statin
C[C@@H]1CN([C@@H](C)CO)C(=O)c2cc(NC(=O)Nc3ccc4c(c3)OCO4)ccc2O[C@@H]1CN(C)C(=O)Nc1ccc(C(F)(F)F)cc1,2,1,·,3[16.7 µM],-85
Cc1noc(C)c1S(=O)(=O)N(C)C[C@H]1OCCCC[C@@H](C)Oc2ccc(NS(=O)(=O)c3ccccc3)cc2C(=O)N([C@@H](C)CO)C[C@H]1C,-5,-10,·,-4[16.7 µM],·
CO[C@@H]1CN(C)C(=O)c2ccc(NC(=O)c3cccc(F)c3)cc2OC[C@H](C)N(C)C[C@H]1C,37*,-11,·,-2[16.7 µM],5
COc1ccc(NC(=O)N2CC(=O)N3[C@H](C2)[C@@H](c2ccc(-c4ccccc4)cc2)[C@@H]3CO)cc1,12,10,·,·,·
CO[C@H]1CN(C)C(=O)c2ccc(NC(=O)c3ccccc3)cc2OC[C@H](C)NC[C@H]1C,-4,-3,·,·,-1
C[C@H]1CN([C@@H](C)CO)S(=O)(=O)c2ccc(-c3cncnc3)cc2O[C@@H]1CN(C)C(=O)C1CC1,·,9,·,6[16.7 µM],-14
C[C@@H]1CN([C@H](C)CO)C(=O)Cc2cc(NS(=O)(=O)c3ccc(F)cc3)ccc2O[C@H]1CN(C)CC1CCCCC1,-2,-5,·,5[16.7 µM],108*
COc1ccc(OC)c(-c2cc(C(=O)NC3CCCC3)c3ccccc3n2)c1,36*,·,-11,·,3
COCC(=O)Nc1ccc2c(c1)[C@@H]1C[C@@H](CC(=O)NCC3CC3)O[C@H](CO)[C@@H]1O2,-2,-6,·,-1[16.7 µM],1
CC(=O)Oc1cccc(C2=CC(=O)CC(C)(C)C2=O)c1,22*,5,·,-4,3
C[C@H](CO)N1C[C@H](C)[C@@H](CN(C)Cc2ccccc2)Oc2ncc(-c3ccccc3)cc2C1=O,8,3,·,3[16.7 µM],16
C[C@@H]1CN([C@@H](C)CO)C(=O)Cc2cc(NC(=O)C3CCCCC3)ccc2O[C@H]1CN(C)Cc1ccc(-c2ccccc2)cc1,-18,1,·,-33[16.7 µM],137*
CN(C)/C=C1\N=C(c2ccc(Cl)cc2Cl)OC1=O,·,-15,-6,-7,0
CC=Cc1ccc2n(c1=O)C[C@H]1[C@H](CO)[C@@H](C(=O)N3CCC(Cc4ccccc4)CC3)N(CC)[C@@H]21 (mixture of isomers),-10,·,·,-3[16.7 µM],-8
Cc1ccc(C(C(=O)NC2CCCC2)N(C(=O)CNC(=O)c2cccs2)c2cccnc2)o1 (stereo not given),·,6,-5,7,-2
Cc1ccc(S(=O)(=O)Nc2cccc3c2O[C@H](CN(C)Cc2ccncc2)[C@H](C)CN([C@H](C)CO)C3=O)cc1,-5,2,·,0[16.7 µM],-20
COc1ccc(CN(C)C[C@@H]2OCCCC[C@@H](C)Oc3ccc(NC(=O)C4CCCCC4)cc3C(=O)N([C@@H](C)CO)C[C@@H]2C)cc1,-1,1,·,-1[16.7 µM],·
O=S(=O)(c1ccccc1)N1C[C@H]2[C@@H](c3ccccc31)[C@@H](CO)N2Cc1ccccc1,27*,-8,·,18[16.7 µM],16
C[C@@H](NC(=O)C[C@H]1C[C@H]2c3cc(NC(=O)CC4CC4)ccc3O[C@H]2[C@H](CO)O1)c1ccccc1,-4,5,·,2[16.7 µM],7
Fc1ccc(CNCc2cccc(Br)c2)cc1,-4,4,31*,-4,-1
C[C@@H]1CCCCO[C@@H](CN(C)C(=O)Nc2ccccc2)[C@H](C)CN([C@@H](C)CO)C(=O)c2cc(NC(=O)Cc3ccccc3)ccc2O1,4,-12,·,-10[16.7 µM],·
O=C(C[C@@H]1CC[C@@H](NC(=O)CCN2CCCCC2)[C@@H](CO)O1)Nc1nccs1,-3,2,·,·,-2
